Laboratory results reported in PubChem BioAssay (NCATS).
Records with an inconclusive call do not appear. Activity calls are given as the source filed them. Unless noted, calls follow the shape of the full dose curve.

How the values were obtained:
[1] = target: Estrogen receptor (Homo sapiens) (UniProt P03372); test: qHTS assay for small molecule antagonists of estrogen receptor alpha signaling (AID 588513; active = well fitted curve in the direction sought with a large enough effect in the signal ratio, with a control signal flat, not every such curve was filed as active; the % refers to the signal ratio; also: % is scaled to controls: 0 for no effect and ±100 for the full control effect)
Summary of the method: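 Beta-lactamase reporter, antagonist mode, HEK 293 GripTite cells; 0.5nM E2 stimulus, 18 h, 37 C; CCF4 dye 2 h RT; fluorescence. IC50 and efficacy from Hill fits, normalized to E2 and DMSO.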

[2] = target: Estrogen receptor (Homo sapiens) (UniProt P03372); test: qHTS assay for small molecule agonists of estrogen receptor alpha signaling (AID 588514);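 also: 0% = vehicle only and 100% = reference agonist; nearly all actives have a fitted effect of over 70% in size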
Summary of the method: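 Efficacy is expressed against 20 nM 17-beta-estradiol (100%) and DMSO basal (0%); EC50 from Hill equation. Assay: beta-lactamase reporter in ER-alpha-UAS-bla HEK 293 cells, 18 h compound incubation, CCF4 detection.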

[3] = target: Androgen receptor (Homo sapiens) (UniProt P10275); test: qHTS assay for small molecule agonists of androgen receptor signaling (AID 588515; active = well fitted curve in the direction sought with a large enough effect in the signal ratio, with a control signal flat; the % refers to the signal ratio; also: % is scaled to controls: 0 for no effect and ±100 for the full control effect); conditions: AR-UAS-bla HEK293, beta-lactamase ratio, agonist 16 h; stronger effect = higher value
Summary of the method: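 Stimulation of an AR-responsive β-lactamase reporter in GripTite HEK293 cells was measured after 16 h compound exposure at 37 °C, via CCF4 fluorescence after 2 h RT. EC50 from Hill fits, normalized to R1881 at 30 nM.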

[4] = target: Androgen receptor (Homo sapiens) (UniProt P10275); test: qHTS assay for small molecule antagonists of androgen receptor signaling (AID 588516; active = well fitted curve in the direction sought with a large enough effect in the signal ratio, with a control signal flat, not every such curve was filed as active; the % refers to the signal ratio; also: % is scaled to controls: 0 for no effect and ±100 for the full control effect)
Summary of the method: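 HEK293 AR-UAS-bla cells, 10% dialyzed FBS medium; cpd titration + R1881 10 nM final, 16 h 37 C; CCF4 2 h RT; FRET ratio; IC50/efficacy via Hill fit.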

[5] = target: Bile acid receptor (Homo sapiens) (UniProt Q96RI1); test: qHTS assay for small molecule antagonists of farnesoid X receptor signaling (AID 588526); also: % is scaled to controls: 0 for no effect and ±100 for the full control effect
Summary of the method: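 Concentration-response titrations were fitted to the Hill equation for half-maximal inhibition and maximal response, with data normalised to 50 uM chenodeoxycholic acid and DMSO control wells. Cells: FXR-UAS-bla HEK293T, dialyzed FBS.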

[6] = target: Bile acid receptor (Homo sapiens) (UniProt Q96RI1); test: qHTS assay for small molecule agonists of farnesoid X receptor signaling (AID 588527); conditions: HEK293T FXR-UAS-bla, beta-lactamase ratio, 16 h; activation: stronger effect = higher value;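 also: series mostly up to about 77 µM; 0% = vehicle basal and 100% = reference agonist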
Summary of the method: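 Read-out: beta-lactamase reporter fluorescence with CCF4 substrate in GeneBLAzer FXR-UAS-bla HEK293T cells, after 16 h compound exposure at 37 C. Response scaled between DMSO basal (0%) and chenodeoxycholic acid at 100 uM (100%).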

[7] = target: Peroxisome proliferator-activated receptor delta (Homo sapiens) (UniProt Q03181); test: qHTS assay for small molecule agonists of peroxisome proliferator-activated receptor delta signaling (AID 588534);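 also: 0% = DMSO basal wells and 100% = positive control agonist at 10 µM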
Summary of the method: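 Agonist-mode qHTS; reporter cells, 5 hrs 37 C pre-incubation; compound titration, 18 hrs 37 C; CCF4 dye, 2 hrs RT; fluorescence read. EC50/efficacy via Hill fit.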

[8] = qHTS assay for small molecule antagonists of peroxisome proliferator-activated receptor delta signaling (AID 588535; active = well fitted inhibition curve with a large enough effect in the signal ratio, with a control signal flat, not every such curve was filed as active; the % refers to the signal ratio;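 as to max response: cells co-treated with a PPAR-delta agonist as stimulator during compound exposure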); conditions: HEK293T PPARd-UAS-bla, beta-lactamase FRET ratio, 18 h; 460 nm channel
Summary of the method: (§1)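 Inhibition of PPAR-delta response element-driven beta-lactamase expression is measured in HEK293T cells exposed to a compound titration series for 18 hrs at 37 C. Half-maximal inhibition comes from Hill equation fitting.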

[9] = target: Peroxisome proliferator-activated receptor delta (Homo sapiens) (UniProt Q03181); test: as above
Summary of the method: as §1

[10] = target: Peroxisome proliferator-activated receptor gamma (Homo sapiens) (UniProt P37231); test: qHTS assay for small molecule agonists of peroxisome proliferator-activated receptor gamma signaling (AID 588536; active = well fitted curve in the direction sought with a large enough effect in the signal ratio, with a control signal flat, not every such curve was filed as active; the % refers to the signal ratio;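 also: 0% = DMSO basal wells and 100% = rosiglitazone at 2 µM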)
Summary of the method: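 Beta-lactamase reporter read-out: CCF4 fluorescence (ex 405, em 460/530 nm) after 2 h at RT. HEK293 GeneBLAzer cells were treated for 16 h at 37 C. Hill fits gave EC50 and efficacy versus 2 uM rosiglitazone (100%) and DMSO (0%).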

[11] = target: Vitamin D3 receptor (Homo sapiens) (UniProt P11473); test: qHTS assay for small molecule antagonists of vitamin D receptor signaling (AID 588541)
Summary of the method: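 VDR-UAS-bla HEK293T cells (2000/well, 2% charcoal-stripped FBS) were treated with titrated compounds plus 1-alpha,25-dihydroxyvitamin D3 (50 nM or 3 nM final) for 16 h at 37 C. CCF4 beta-lactamase fluorescence was read; Hill fits gave IC50.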

[12] = target: Retinoic acid receptor RXR-alpha (Homo sapiens) (UniProt P19793); test: qHTS assay for small molecule agonists of retinoid X receptor alpha signaling (AID 588544); also: potency is read from the fitted curve at half-maximal effect;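 as to activation: 0% = DMSO basal wells and 100% = reference agonist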
[13] = target: Thyroid hormone receptor beta (Homo sapiens) (UniProt P10828); test: qHTS assay for small molecule agonists of thyroid hormone receptor beta signaling (AID 588545)
Summary of the method: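 In this cell-based screen, titrated compounds act on HEK 293 cells held in medium with 2% charcoal/dextran FBS, NEAA and pyruvate for 18 hrs at 37 C. Responses are expressed relative to T3 (10 nM) as 100% and basal DMSO as 0%.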

[14] = qHTS assay for small molecule antagonists of retinoid X receptor alpha signaling (AID 588546; active = well fitted inhibition curve with a large enough effect in the signal ratio, with a control signal flat, not every such curve was filed as active; the % refers to the signal ratio); conditions: HEK293T RXRa-UAS-bla, beta-lactamase ratio, antagonist mode; measured here: W530 green channel, cytotoxicity proxy
Summary of the method: (§2)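 Beta-lactamase reporter inhibition, read as CCF4 fluorescence ratio (ex 405, em 460/530 nm) after 2 h at RT. HEK293T UAS-bla cells, 2500/well, were stimulated with 9-cis-RA at 500 or 100 nM final alongside test compound for 18 h at 37 C.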

[15] = target: Retinoic acid receptor RXR-alpha (Homo sapiens) (UniProt P19793); test: as above; conditions: HEK293T RXRa-UAS-bla, beta-lactamase ratio, antagonist mode
Summary of the method: as §2

[16] = qHTS assay for small molecule agonists of the antioxidant response element (ARE) signaling pathway (AID 651741; active = well fitted activation curve with a large enough effect in the signal ratio; the % refers to the signal ratio; also: % of control where 0% means no effect)
Summary of the method: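 Reporter: beta-lactamase under ARE, stably in HepG2. Exposure: 16 h, 37 C, compounds delivered in DMSO by pin tool after 5 h cell preincubation. Readout: FRET substrate fluorescence after 2 h at RT.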

[17] = qHTS assay for small molecule activators of the nuclear factor-kappa B (NF-kB) signaling pathway (AID 651749; active = well fitted activation curve with a large enough effect in the signal ratio; the % refers to the signal ratio; also: series mostly up to about 77 µM; % of control where 0% means no effect); conditions: NF-kB-bla ME-180 cells, beta-lactamase FRET ratio, 16 h; activation: stronger effect = higher value
Summary of the method: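 Human ME-180 cervical cells with an NF-kB-bla construct; compounds added via 23 nL pin transfer, DMSO as vehicle; incubation 16 hr. Reporter activity measured by FRET disruption.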

[18] = target: Peroxisome proliferator-activated receptor alpha (Homo sapiens) (UniProt Q07869); test: qHTS assay for small molecule agonists of the peroxisome proliferator-activated receptor alpha (PPARalpha) signaling pathway (AID 651778; active = well fitted curve in the direction sought with a large enough effect; an effect the other way counts as inactive or inconclusive; also: % of control where 0% means no effect); conditions: PathHunter PPARalpha complementation, chemiluminescence, 6 h; max response: stronger effect = higher value
Summary of the method: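 Cells plated at 2,000/well and held overnight at 37 C, 5% CO2, then compound added by pin tool for 6 hr; after PathHunter detection reagent and 60 min at room temperature, chemiluminescence from enzyme complementation was read.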

[19] = qHTS assay for small molecule agonists of the antioxidant response element (ARE) signaling pathway measured by Nrf2-dependant transcriptional activity (AID 720636; active = well fitted curve in the direction sought with a large enough effect in the repeat runs; an effect the other way counts as inactive or inconclusive;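 also: HepG2 cells with an ARE-driven luciferase reporter; % of control where 0% means no effect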)
Summary of the method: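 Reporter gene assay, HepG2 ARE-luc: 16 hr compound, 37 C, 5% CO2; read-out luciferase luminescence.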

[20] = qHTS assay for small molecule agonists of the antioxidant response element (ARE) signaling pathway measured by Nrf2-dependant transcriptional activity - cell viability counter screen (AID 720653; active = well fitted curve in the direction sought with a large enough effect in the repeat runs; an effect the other way counts as inactive or inconclusive; also: % is scaled to controls: 0 for no effect and ±100 for the full control effect); conditions: ARE-bla HepG2 viability, CellTiter-Glo ATP luminescence, 16 h; max response: stronger effect = lower value
Summary of the method: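 ARE-bla HepG2 cells (2,000/well) rested 5 hrs at 37C/5% CO2, then exposed to compounds in DMSO for 16 hrs. Viability was read in the same wells as intracellular ATP by luminescence, 30 min at room temperature after reagent addition.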

[21] = qHTS assay for cell viability of HEK293 cells (AID 743288; active = well fitted curve in the direction sought with a large enough effect; an effect the other way counts as inactive or inconclusive; also: % is scaled to controls: 0 for no effect and ±100 for the full control effect; nearly all actives have a fitted effect of over 50% in size); conditions: ATP luminescence (CellTiter-Glo), 18 h; max response: stronger effect = lower value
Summary of the method: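 ATP luminescence (CellTiter-Glo) reports metabolically competent cell number after parental HEK293 cells, 2,000/well, were treated with DMSO-dissolved compounds for 18 h at 37 C; reagent incubation 30 min, room temperature.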

[22] = qHTS assay for cell viability of the p53RE-bla HCT-116 cell line (AID 743292; active = well fitted curve in the direction sought with a large enough effect; an effect the other way counts as inactive or inconclusive; also: % is scaled to controls: 0 for no effect and ±100 for the full control effect; nearly all actives have a fitted effect of over 55% in size)
Summary of the method: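 Readout: CellTiter-Glo luminescence after 30 min RT. Treatment: compounds in DMSO, 16 h, 37 C. Cells: CellSensor p53RE-bla HCT-116, 4,000/well, preincubated 5 h.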

[23] = target: Vitamin D3 receptor (Homo sapiens) (UniProt P11473); test: qHTS assay for small molecule agonists of vitamin D receptor signaling (AID 588543);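 also: 0% = DMSO basal and 100% = reference agonist control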
Summary of the method: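 β-lactamase reporter, VDR-UAS-bla HEK293T, agonist mode. Cells plated 5 h at 37 °C, compound titration 16 h at 37 °C, CCF4 dye 2 h RT, ratio 460/530 nm. Hill fit → EC50, efficacy vs 50 nM 1α,25-(OH)2D3.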

[24] = qHTS assay for small molecule agonists of retinoid X receptor alpha signaling (AID 588544); conditions: HEK293T RXRa-UAS-bla, beta-lactamase reporter, 18 h; 530 nm emission; also: potency is read from the fitted curve at half-maximal effect;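 as to activation: 0% = DMSO basal wells and 100% = reference agonist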
[25] = qHTS assay for small molecule activators of the p53 signaling pathway (AID 651743; active = well fitted activation curve with a large enough effect in the signal ratio, not every such curve was filed as active; the % refers to the signal ratio; also: series mostly up to about 92 µM; % of control where 0% means no effect); conditions: HCT-116 p53RE-bla, beta-lactamase FRET ratio, 16 h; activation: stronger effect = higher value
Summary of the method: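 Agonist-mode quantitative HTS in HCT-116 cells carrying a p53-response-element beta-lactamase reporter; 16 h compound treatment at 37 C, then FRET substrate loading for 2 h at room temperature and fluorescence read.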

[26] = qHTS assay for environmental chemicals that activate the Aryl hydrocarbon Receptor (AhR) signaling pathway (AID 651777; active = well fitted curve in the direction sought with a large enough effect; an effect the other way counts as inactive or inconclusive; also: % of control where 0% means no effect; nearly all actives have a fitted effect of over 15% in size); conditions: 1A2-DRE human hepatoma cells, luciferase, 24 h; activation: stronger effect = higher value
Summary of the method: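 Stable CYP1A2 promoter/DRE-luciferase human hepatoma line treated 24 hr; One-Glo luminescence, 30 min RT.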

[27] = target: Nuclear receptor subfamily 1 group I member 2 (Rattus norvegicus) (UniProt Q9R1A7); test: qHTS assay for small molecule activators of the rat pregnane X receptor (rPXR) signaling pathway (AID 651751; call rule not given here; also: 0% is about no effect); conditions: rPXR reporter cells, luciferase (One-Glo), 24 h
[28] = target: Cytochrome P450 3A4 (Homo sapiens) (UniProt P08684); test: qHTS Assay for Activators of Cytochrome P450 3A4 (AID 885; active = well fitted curve in the direction sought with a large enough effect; an effect the other way counts as inactive or inconclusive; also: nearly all actives have a fitted effect of over 65% in size)
Summary of the method: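 Activators are scored by enhanced luminescence from CYP3A4 conversion of luciferin-PPXE (25uM, equal to KM) to luciferin, after 60 min at RT with an NADPH-regenerating system.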

[29] = target: DNA dC->dU-editing enzyme APOBEC-3G (Homo sapiens) (UniProt Q9HC16); test: qHTS for inhibitors of Vif-A3G interactions: Validation (AID 588379; active = well fitted curve in the direction sought with a large enough effect; an effect the other way counts as inactive or inconclusive; also: 0% is about no effect)
Summary of the method: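 Yellow fluorescence (Ex 488, Em 500-530) of Vif-coexpressing HeLa A3G-eYFP cells, scanned by Acumen cytometer, reports blocked A3G degradation. Cells plated at 700/well overnight at 37 deg C before compound addition, then a further overnight compound incubation at 37 deg C.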

Chain of Retinoic acid receptor RXR-alpha (Homo sapiens) (P19793 whole entry, looked up): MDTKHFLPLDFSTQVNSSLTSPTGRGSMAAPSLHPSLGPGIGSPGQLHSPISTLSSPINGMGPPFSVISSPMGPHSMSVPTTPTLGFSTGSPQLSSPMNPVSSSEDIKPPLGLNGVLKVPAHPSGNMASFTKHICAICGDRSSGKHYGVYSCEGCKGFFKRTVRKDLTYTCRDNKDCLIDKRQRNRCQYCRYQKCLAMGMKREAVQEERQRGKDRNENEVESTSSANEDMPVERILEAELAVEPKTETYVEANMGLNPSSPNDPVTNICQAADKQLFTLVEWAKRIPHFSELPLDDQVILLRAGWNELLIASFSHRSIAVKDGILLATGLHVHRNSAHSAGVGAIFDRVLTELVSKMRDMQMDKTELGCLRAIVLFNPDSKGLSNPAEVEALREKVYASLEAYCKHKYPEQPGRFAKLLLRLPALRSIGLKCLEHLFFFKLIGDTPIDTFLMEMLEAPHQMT
Chain of Vitamin D3 receptor (Homo sapiens) (P11473 whole entry, looked up): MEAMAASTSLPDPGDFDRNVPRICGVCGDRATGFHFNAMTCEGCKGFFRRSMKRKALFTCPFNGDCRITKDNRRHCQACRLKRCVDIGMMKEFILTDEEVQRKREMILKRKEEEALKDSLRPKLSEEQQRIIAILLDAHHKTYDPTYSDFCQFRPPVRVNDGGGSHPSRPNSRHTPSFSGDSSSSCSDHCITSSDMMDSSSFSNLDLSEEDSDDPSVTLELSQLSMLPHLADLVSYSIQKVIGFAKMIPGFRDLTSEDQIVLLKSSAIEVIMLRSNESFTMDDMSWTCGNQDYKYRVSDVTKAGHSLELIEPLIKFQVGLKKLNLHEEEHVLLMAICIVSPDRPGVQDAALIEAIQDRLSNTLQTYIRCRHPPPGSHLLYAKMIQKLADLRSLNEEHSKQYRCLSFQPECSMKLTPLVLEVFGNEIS
Chain of Bile acid receptor (Homo sapiens) (Q96RI1 whole entry, looked up): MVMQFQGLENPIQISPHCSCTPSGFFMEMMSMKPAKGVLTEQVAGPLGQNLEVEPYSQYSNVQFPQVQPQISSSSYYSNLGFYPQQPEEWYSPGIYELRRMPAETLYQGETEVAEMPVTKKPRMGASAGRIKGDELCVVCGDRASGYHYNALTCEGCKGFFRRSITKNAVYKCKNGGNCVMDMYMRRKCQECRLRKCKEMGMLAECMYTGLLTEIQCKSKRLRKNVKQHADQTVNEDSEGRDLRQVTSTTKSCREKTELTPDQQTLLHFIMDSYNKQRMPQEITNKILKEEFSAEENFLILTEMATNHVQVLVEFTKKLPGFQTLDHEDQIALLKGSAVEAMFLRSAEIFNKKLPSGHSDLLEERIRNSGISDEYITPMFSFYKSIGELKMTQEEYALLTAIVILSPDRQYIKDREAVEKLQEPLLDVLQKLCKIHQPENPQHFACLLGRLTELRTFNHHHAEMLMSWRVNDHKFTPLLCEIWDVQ
Chain of Estrogen receptor (Homo sapiens) (P03372 whole entry, looked up): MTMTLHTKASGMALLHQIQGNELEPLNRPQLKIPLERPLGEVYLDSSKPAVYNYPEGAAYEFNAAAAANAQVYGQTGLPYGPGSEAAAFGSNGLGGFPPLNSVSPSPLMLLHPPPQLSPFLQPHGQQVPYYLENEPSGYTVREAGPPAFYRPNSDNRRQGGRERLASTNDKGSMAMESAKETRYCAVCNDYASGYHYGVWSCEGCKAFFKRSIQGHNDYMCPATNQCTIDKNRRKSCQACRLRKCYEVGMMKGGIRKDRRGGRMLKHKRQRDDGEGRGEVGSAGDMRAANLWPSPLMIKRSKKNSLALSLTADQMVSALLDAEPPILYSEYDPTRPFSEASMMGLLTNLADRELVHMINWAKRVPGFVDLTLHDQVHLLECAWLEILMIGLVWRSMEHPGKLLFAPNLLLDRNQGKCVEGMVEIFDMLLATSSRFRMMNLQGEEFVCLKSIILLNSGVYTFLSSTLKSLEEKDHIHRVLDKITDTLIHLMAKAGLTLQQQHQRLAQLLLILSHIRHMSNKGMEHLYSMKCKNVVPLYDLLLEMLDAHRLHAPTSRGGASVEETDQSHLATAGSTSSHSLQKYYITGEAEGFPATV
Chain of Androgen receptor (Homo sapiens) (P10275 whole entry, looked up): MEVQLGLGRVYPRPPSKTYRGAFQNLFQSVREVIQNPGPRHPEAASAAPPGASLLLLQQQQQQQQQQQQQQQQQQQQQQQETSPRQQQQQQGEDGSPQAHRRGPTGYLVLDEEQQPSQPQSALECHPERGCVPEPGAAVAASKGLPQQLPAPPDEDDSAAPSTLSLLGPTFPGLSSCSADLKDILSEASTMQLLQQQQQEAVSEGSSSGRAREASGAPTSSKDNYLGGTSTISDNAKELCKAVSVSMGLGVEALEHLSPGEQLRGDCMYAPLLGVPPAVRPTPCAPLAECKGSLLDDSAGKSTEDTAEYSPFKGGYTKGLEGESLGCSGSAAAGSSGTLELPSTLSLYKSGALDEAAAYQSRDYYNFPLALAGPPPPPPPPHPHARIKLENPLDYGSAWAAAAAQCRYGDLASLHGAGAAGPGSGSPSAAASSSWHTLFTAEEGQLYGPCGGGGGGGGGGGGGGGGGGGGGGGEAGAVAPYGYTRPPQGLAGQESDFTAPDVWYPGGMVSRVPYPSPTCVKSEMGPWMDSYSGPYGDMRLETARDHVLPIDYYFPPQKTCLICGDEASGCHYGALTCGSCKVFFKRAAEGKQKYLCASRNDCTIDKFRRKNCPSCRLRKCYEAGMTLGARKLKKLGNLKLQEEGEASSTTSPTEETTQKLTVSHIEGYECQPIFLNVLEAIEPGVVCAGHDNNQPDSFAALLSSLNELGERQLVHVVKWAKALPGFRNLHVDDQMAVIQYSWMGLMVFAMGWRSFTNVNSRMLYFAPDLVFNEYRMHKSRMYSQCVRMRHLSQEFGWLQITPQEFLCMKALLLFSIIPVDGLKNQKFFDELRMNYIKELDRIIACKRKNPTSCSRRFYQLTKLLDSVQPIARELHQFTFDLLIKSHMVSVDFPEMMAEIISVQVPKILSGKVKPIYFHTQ
Chain of Peroxisome proliferator-activated receptor delta (Homo sapiens) (Q03181 whole entry, looked up): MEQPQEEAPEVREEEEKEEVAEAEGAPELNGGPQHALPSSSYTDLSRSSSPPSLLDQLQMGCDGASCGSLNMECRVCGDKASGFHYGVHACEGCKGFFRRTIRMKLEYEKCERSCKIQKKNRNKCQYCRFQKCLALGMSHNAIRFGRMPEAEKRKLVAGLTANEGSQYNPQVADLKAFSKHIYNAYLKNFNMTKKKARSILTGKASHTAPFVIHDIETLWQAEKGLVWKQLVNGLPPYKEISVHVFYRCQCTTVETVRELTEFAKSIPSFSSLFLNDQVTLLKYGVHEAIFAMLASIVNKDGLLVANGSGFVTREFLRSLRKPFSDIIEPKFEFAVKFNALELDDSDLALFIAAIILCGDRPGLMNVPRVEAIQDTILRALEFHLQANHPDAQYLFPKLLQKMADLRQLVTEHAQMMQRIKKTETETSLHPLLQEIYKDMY
Chain of Peroxisome proliferator-activated receptor alpha (Homo sapiens) (Q07869 whole entry, looked up): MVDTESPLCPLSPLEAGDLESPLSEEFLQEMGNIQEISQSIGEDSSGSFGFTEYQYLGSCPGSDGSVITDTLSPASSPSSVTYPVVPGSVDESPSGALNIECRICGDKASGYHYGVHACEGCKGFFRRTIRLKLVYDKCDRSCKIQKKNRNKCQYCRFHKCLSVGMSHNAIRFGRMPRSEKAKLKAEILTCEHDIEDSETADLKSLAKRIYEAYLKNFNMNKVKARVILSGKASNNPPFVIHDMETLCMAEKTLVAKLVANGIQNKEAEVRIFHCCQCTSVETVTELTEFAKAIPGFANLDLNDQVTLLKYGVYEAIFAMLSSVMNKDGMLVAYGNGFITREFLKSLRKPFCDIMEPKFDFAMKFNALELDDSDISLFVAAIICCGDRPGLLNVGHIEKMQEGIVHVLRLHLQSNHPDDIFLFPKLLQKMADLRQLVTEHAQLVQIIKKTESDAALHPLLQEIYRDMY
Chain of Peroxisome proliferator-activated receptor gamma (Homo sapiens) (P37231 whole entry, looked up): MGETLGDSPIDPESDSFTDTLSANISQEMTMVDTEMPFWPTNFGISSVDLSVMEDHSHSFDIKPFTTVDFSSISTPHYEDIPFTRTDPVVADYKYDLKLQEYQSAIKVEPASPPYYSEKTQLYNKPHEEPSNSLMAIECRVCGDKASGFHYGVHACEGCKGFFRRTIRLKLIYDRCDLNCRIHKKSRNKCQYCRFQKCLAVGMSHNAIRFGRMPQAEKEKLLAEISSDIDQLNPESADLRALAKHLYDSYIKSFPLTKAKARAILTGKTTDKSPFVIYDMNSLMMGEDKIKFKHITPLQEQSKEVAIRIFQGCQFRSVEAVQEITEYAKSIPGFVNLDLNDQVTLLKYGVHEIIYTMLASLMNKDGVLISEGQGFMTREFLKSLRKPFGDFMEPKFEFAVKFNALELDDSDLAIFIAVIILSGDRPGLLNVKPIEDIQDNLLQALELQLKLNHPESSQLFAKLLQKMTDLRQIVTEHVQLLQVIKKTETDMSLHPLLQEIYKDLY
Chain of Thyroid hormone receptor beta (Homo sapiens) (P10828 whole entry, looked up): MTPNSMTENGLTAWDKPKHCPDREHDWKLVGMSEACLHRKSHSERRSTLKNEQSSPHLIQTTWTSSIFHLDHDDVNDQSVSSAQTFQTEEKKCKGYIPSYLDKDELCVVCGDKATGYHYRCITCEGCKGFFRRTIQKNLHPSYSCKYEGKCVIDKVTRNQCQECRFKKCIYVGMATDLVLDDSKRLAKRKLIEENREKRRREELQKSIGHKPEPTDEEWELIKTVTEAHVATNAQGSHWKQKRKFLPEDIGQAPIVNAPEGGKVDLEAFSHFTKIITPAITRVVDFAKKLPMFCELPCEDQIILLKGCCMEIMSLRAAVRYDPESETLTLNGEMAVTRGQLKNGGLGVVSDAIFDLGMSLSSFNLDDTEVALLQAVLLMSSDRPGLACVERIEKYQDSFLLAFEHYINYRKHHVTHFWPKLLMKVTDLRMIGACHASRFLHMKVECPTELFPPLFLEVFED

CCOP(=S)(OCC)Oc1ncn(-c2ccccc2)n1
-1.85%: max response [14]
inactive: Potency [1] | Potency [2] | activation [3] 5.78% | Potency [4] | Potency [5] | activation [6] 2.14% | outcome [7] | Potency [9] | Potency [10] | Potency [11] | Potency [12] | Potency [13] | max response [15] -7.83% | Potency [16] | activation [17] 2.03% | max response [18] -2.29% | Potency [19] | max response [20] -3.44% | max response [21] -0.263% | Potency [22]
1.15%: max response [8]

C=CC(=O)OCCCCCC(C)C
-13.5%: max response [24]
-15.4%: max response [14]
38.5%: max response [8]
inactive: Potency [1] | Potency [2] | activation [3] 3.1% | Potency [5] | activation [6] 1.09% | outcome [7] | Potency [9] | Potency [10] | Potency [11] | outcome [23] | Potency [13] | max response [15] -5.23% | Potency [16] | activation [25] -4.19% | activation [17] 1.07% | activation [26] -0.0847% | max response [18] -1.09% | Potency [19] | max response [20] 8.44% | max response [21] 4.71% | Potency [22] | max response [27] 0.944%
active: Potency [12] 31.6 µM

COC(C)C(O)(C(=O)OC1=CCN2CC[C@H](O)[C@H]12)C(C)C (stereo not given in full)
inactive: Potency [28] | outcome [29]
